Results filed as inconclusive are left out. Active and inactive are the calls of the source. Rule for the calls, unless noted: active = hit-call score of the fitted dose curve at least 0.9, where 1 is the maximum; inactive = score below 0.9.
Legend:
[1] = ATG_PBREM_CIS: Attagene CIS-FACTORIAL HepG2 Assay for human Phenobarbital-responsive Enhancer Module (PBREM) (AID 2282955); conditions: HepG2 PBREM cis-reporter, Attagene multiplexed transcription; actives raise or lower the signal
Procedure, shortened: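 Fluorescence of labelled reporter cDNA fragments, resolved by capillary electrophoresis, gives mRNA induction in transfected HepG2 cells treated for 24 h; DMSO serves as negative control and baseline.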

[2] = ATG_PXRE_CIS: Attagene CIS-FACTORIAL HepG2 Assay for human Pregnane X Receptor Element (PXRE) (AID 2282957); conditions: HepG2 Attagene CIS-FACTORIAL PXRE reporter, mRNA; actives raise or lower the signal
Procedure, shortened: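 After a 24 h chemical incubation, total RNA from transfected HepG2 cells was reverse-transcribed and reporter cDNA amplified, FAM-labeled, HpaI-digested and sized by capillary electrophoresis. DMSO served as baseline for bidirectional curve fitting.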

[3] = ATG_PPRE_CIS: Attagene CIS-FACTORIAL HepG2 Assay for human Peroxisome Proliferator-activated Response Element (PPRE) (AID 2282958); conditions: HepG2 PPRE cis-element reporter, Attagene transcription factor profiling; actives raise or lower the signal
Procedure, shortened: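 Cells are first transfected transiently with the multiplexed reporter library, then dosed for 24 h. Total RNA is reverse-transcribed, amplified, fluorescently end-labeled and HpaI-cut before capillary electrophoresis; activity is fitted bidirectionally against DMSO controls.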

[4] = ATG_RORE_CIS: Attagene CIS-FACTORIAL HepG2 Assay for human RAR-related Orphan Receptor Element (RORE) (AID 2282959); conditions: HepG2 Attagene cis-factorial RORE reporter, mRNA; actives raise or lower the signal
Procedure, shortened: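 Cells were HepG2 carrying transfected cis-regulated reporter constructs, dosed for 24 hours. Total RNA was reverse-transcribed and reporter cDNA amplified, fluorescently labeled and sized by capillary electrophoresis. Activity was fitted bidirectionally relative to DMSO.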

[5] = ATG_Sox_CIS: Attagene CIS-FACTORIAL HepG2 Assay for human SRY-box transcription factor (SOX) (AID 2282960); conditions: HepG2 Attagene cis-factorial SOX reporter, mRNA; actives raise or lower the signal
Procedure, shortened: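 Transient MRTU transfection of HepG2; 24 h compound incubation; TriZol RNA, oligo(dT) RT, PCR, 6-FAM primer extension, HpaI cut, CE. Bidirectional fit, DMSO = baseline.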

[6] = target: Transcription factor Sp1 (Homo sapiens) (UniProt P08047); experiment: ATG_Sp1_CIS: Attagene CIS-FACTORIAL HepG2 Assay for human Specificity Protein 1 (Sp1) (AID 2282961); conditions: HepG2 Sp1 cis-reporter transcription, actives raise or lower the signal
Sequence of Transcription factor Sp1 (Homo sapiens) (P08047 whole entry, looked up): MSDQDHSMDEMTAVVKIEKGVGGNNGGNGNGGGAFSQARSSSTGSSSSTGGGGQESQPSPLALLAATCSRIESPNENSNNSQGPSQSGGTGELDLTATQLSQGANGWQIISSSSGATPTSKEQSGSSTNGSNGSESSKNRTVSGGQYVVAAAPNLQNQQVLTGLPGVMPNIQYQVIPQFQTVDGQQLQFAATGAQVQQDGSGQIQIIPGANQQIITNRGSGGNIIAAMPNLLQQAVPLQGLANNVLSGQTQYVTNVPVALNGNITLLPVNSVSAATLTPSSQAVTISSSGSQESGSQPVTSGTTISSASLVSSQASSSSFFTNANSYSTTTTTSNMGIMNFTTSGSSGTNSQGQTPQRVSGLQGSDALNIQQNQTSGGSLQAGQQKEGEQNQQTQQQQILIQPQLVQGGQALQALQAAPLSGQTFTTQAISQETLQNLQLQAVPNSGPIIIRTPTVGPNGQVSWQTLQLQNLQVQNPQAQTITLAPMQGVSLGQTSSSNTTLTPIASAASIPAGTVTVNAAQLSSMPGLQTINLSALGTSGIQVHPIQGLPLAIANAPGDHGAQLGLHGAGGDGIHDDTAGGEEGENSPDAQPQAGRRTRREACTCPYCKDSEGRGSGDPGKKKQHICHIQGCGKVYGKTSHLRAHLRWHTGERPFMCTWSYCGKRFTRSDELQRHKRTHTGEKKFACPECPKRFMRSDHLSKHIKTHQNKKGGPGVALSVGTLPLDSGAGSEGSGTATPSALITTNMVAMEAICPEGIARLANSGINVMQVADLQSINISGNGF
Procedure, shortened: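 Endogenous Sp1 activity was gauged in human liver HepG2 cells bearing transfected reporter units under a cis-regulating promoter. After 24 h dosing, reporter mRNA was quantified by RT-PCR with capillary electrophoresis, and activity fitted bidirectionally versus DMSO.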

[7] = ATG_SREBP_CIS: Attagene CIS-FACTORIAL HepG2 Assay for human Sterol Regulatory Element Binding (SREBP) (AID 2282962); conditions: HepG2 Attagene cis-factorial SREBP reporter, mRNA; actives raise or lower the signal
Procedure, shortened: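 Endogenous factor activity is measured in HepG2 through multiplexed reporter units under cis-element control. Following a 24 h incubation, reporter transcripts are reverse-transcribed, PCR-amplified and sized by capillary electrophoresis; activity is fitted in both directions relative to DMSO.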

[8] = target: Signal transducer and activator of transcription 3 (Homo sapiens) (UniProt P40763); experiment: ATG_STAT3_CIS: Attagene CIS-FACTORIAL HepG2 Assay for human Signal Transducer and Activator of Transcription 3 (STAT3) (AID 2282963); conditions: HepG2, Attagene cis-factorial STAT3 reporter transcription; actives raise or lower the signal
Sequence of Signal transducer and activator of transcription 3 (Homo sapiens) (P40763 whole entry, looked up, the tested form may be a part): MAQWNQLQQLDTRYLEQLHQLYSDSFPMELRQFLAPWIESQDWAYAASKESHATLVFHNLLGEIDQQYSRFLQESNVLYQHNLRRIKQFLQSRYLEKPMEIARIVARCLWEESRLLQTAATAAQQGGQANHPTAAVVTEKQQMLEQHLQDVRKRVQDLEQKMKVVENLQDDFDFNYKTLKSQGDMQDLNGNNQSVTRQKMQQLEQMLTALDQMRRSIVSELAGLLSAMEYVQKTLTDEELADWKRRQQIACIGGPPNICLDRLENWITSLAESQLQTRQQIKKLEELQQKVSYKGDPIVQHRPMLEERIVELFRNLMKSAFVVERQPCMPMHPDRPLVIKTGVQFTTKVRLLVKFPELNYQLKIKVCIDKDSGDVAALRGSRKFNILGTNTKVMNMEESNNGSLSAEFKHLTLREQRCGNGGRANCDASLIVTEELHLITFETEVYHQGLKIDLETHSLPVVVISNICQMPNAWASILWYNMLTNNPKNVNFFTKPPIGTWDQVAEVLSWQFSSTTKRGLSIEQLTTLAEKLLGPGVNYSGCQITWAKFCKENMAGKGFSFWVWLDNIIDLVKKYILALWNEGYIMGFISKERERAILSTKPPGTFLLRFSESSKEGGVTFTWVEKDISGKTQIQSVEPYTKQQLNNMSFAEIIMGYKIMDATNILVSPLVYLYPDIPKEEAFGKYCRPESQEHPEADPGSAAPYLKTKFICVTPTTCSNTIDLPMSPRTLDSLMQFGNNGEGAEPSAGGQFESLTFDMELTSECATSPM
Procedure, shortened: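 Fluorescence intensity of 6-FAM-labelled reporter fragments, separated by capillary electrophoresis after RT-PCR, gave the signal. Cells were HepG2 transfected with cis-element reporter units and treated 24 h; fitting was bidirectional relative to DMSO.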

[9] = ATG_TA_CIS: Attagene CIS-FACTORIAL HepG2 Assay for human TA Basal Promoter (AID 2282964); conditions: HepG2 Attagene CIS-factorial TA basal promoter reporter; actives raise or lower the signal
Procedure, shortened: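 Read-out: fluorescent reporter-transcript fragments resolved by capillary electrophoresis after RT-PCR and HpaI digestion. Source: HepG2 cells carrying transiently transfected multi-reporter cis constructs, treated 24 h. Endpoint fitted bidirectionally relative to DMSO.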

[10] = ATG_TCF_b_cat_CIS: Attagene CIS-FACTORIAL HepG2 Assay for human T-Cell-Factor with beta-catenin (TCF/b-cat) (AID 2282965); conditions: HepG2 TCF/beta-catenin cis-reporter transcription, actives raise or lower the signal
Procedure, shortened: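 Cells of the HepG2 line carry transiently transfected reporter units whose promoters respond to endogenous factors. Twenty-four hours post-dosing, reporter mRNA induction is measured by fluorescent RT-PCR and capillary electrophoresis, with DMSO as baseline.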

[11] = ATG_TAL_CIS: Attagene CIS-FACTORIAL HepG2 Assay for human TAL Basal Promoter (AID 2282966); conditions: HepG2 Attagene cis-factorial TAL promoter reporter; actives raise or lower the signal;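 note: background control endpoint measuring basal TAL promoter reporter mRNA not a specific factor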
Procedure, shortened: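 Basal-promoter background-control endpoint from a multiplexed HepG2 reporter panel. Cells were exposed 24 h, then reporter mRNA was read by RT-PCR/CE fluorescence and fitted in both directions relative to DMSO.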

[12] = ATG_TGFb_CIS: Attagene CIS-FACTORIAL HepG2 Assay for human Transforming Growth Factor (TGF) (AID 2282967); conditions: HepG2 Attagene CIS TGFb reporter, mRNA transcription; actives raise or lower the signal
Procedure, shortened: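 Transient MRTU transfection of HepG2 (FuGene 6). Dose 24 h. TriZol RNA, oligo(dT) RT, PCR, 6-FAM primer extension, HpaI cut, CE. Bidirectional fit, DMSO = baseline.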

[13] = ATG_VDRE_CIS: Attagene CIS-FACTORIAL HepG2 Assay for human Vitamin D Receptor Element (VDRE) (AID 2282968); conditions: HepG2 VDRE cis-reporter transcription, actives raise or lower the signal
Procedure, shortened: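 Compounds were applied for 24 h to HepG2 cells transfected with promoter-regulated reporter units. Total RNA was reverse-transcribed, and reporter amplicons were fluorescently labelled and sized by capillary electrophoresis.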

[14] = target: Nuclear receptor subfamily 1 group I member 3 (Homo sapiens) (UniProt Q14994); experiment: ATG_CAR_TRANS: Attagene TRANS-FACTORIAL HepG2 Assay for human Constitutive Androstane Receptor (CAR) (AID 2282969; active = hit-call score of the fitted dose curve at least 0.9, where 1 is the maximum;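 note: activators raise reporter mRNA above DMSO so AC50 marks induction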); conditions: HepG2 Attagene TRANS-FACTORIAL CAR reporter
Sequence of Nuclear receptor subfamily 1 group I member 3 (Homo sapiens) (Q14994 whole entry, looked up, the tested form may be a part): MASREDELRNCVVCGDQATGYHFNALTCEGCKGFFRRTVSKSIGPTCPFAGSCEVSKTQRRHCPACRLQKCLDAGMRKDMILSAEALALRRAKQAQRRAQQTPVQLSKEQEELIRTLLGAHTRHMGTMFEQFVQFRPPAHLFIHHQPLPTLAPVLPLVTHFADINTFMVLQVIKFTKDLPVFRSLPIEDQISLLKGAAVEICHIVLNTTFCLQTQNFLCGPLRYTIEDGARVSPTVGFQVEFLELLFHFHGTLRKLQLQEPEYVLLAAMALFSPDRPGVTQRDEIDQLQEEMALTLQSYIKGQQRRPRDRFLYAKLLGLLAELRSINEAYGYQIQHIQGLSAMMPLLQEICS
Procedure, shortened: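 Transiently transfected HepG2, multiplex TRANS reporters (CAR-Gal4 chimera driving GAL4-UAS reporter). 24 h dosing. Readout: reporter transcript by RT-PCR + capillary electrophoresis, fluorescence intensity; positive direction vs DMSO.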

[15] = target: Estrogen receptor (Homo sapiens) (UniProt P03372); experiment: ATG_ERa_TRANS: Attagene TRANS-FACTORIAL HepG2 Assay for human Estrogen Receptor alpha (ERa) (AID 2282970; active = hit-call score of the fitted dose curve at least 0.9, where 1 is the maximum); conditions: HepG2 Attagene TRANS ERa GAL4 reporter, mRNA
Sequence of Estrogen receptor (Homo sapiens) (P03372 whole entry, looked up, the tested form may be a part): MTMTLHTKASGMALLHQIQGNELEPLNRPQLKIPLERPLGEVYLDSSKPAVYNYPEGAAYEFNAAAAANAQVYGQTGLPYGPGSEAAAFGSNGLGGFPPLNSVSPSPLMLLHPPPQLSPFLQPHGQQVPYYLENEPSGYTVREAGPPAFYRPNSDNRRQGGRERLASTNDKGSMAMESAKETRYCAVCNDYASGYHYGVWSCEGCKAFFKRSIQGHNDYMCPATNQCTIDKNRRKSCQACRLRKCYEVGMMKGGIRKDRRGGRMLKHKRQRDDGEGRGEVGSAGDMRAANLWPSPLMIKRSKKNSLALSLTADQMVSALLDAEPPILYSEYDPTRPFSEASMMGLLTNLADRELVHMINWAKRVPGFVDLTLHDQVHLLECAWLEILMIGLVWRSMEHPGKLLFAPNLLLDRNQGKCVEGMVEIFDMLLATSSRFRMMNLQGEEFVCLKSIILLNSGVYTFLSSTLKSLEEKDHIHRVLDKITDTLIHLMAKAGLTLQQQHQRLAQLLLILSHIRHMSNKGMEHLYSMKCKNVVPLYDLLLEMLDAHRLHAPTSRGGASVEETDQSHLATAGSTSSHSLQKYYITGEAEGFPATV
Procedure, shortened: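 Gal4-fusion ERa transactivation, measured as reporter transcript level in transiently transfected HepG2 cells. Exposure 24 h; RT-PCR plus capillary electrophoresis with fluorescence detection.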

[16] = target: Steroid hormone receptor ERR1 (Homo sapiens) (UniProt P11474); experiment: ATG_ERRa_TRANS: Attagene TRANS-FACTORIAL HepG2 Assay for human Estrogen-Related Receptor alpha (ERRa) (AID 2282971; active = hit-call score of the fitted dose curve at least 0.9, where 1 is the maximum); conditions: HepG2 Attagene TRANS reporter, ERRa transactivation
Sequence of Steroid hormone receptor ERR1 (Homo sapiens) (P11474 whole entry, looked up, the tested form may be a part): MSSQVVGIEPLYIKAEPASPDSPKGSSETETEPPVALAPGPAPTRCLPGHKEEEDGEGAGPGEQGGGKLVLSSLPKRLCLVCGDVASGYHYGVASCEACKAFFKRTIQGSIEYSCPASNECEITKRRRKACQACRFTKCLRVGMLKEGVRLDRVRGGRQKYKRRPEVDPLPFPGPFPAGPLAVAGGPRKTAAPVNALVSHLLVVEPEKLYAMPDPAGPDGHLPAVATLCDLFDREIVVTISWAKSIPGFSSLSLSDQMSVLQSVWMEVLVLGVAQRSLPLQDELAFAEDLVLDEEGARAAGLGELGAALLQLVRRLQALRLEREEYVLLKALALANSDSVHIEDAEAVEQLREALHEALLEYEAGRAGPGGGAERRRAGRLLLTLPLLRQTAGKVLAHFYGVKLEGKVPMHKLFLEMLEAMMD
Procedure, shortened: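 HepG2 cells transiently transfected with GAL4-UAS reporter units and chimeric NR-Gal4 constructs; after 24 hour compound incubation, reporter mRNA quantified by RT-PCR, fluorescent labelling and capillary electrophoresis, gain of signal versus DMSO.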

[17] = target: X-box-binding protein 1 (Homo sapiens) (UniProt P17861); experiment: ATG_Xbp1_CIS: Attagene CIS-FACTORIAL HepG2 Assay for human X-box Binding Protein 1 (XBP1) (AID 2282972); conditions: HepG2 XBP1 cis-element reporter, Attagene multiplex; actives raise or lower the signal
Sequence of X-box-binding protein 1 (Homo sapiens) (P17861 whole entry, looked up): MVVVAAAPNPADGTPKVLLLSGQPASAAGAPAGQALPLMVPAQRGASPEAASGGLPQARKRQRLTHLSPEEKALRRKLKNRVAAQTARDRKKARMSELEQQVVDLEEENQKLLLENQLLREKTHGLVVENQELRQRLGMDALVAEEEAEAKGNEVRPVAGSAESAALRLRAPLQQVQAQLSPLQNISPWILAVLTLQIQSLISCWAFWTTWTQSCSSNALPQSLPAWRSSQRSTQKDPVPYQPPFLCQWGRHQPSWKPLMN
Procedure, shortened: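 Multiplexed cis-reporter readout in transfected HepG2 liver cells. Exposure lasted 24 hours. Activity in either direction was fitted against DMSO as negative control and baseline.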

[18] = target: Paired box protein Pax-6 (Homo sapiens) (UniProt P26367); experiment: ATG_Pax6_CIS: Attagene CIS-FACTORIAL HepG2 Assay for human Paired Box 6 (PAX6) (AID 2282956); conditions: HepG2 CIS-FACTORIAL PAX6 reporter transcription, RNA readout; actives raise or lower the signal
Sequence of Paired box protein Pax-6 (Homo sapiens) (P26367 whole entry, looked up): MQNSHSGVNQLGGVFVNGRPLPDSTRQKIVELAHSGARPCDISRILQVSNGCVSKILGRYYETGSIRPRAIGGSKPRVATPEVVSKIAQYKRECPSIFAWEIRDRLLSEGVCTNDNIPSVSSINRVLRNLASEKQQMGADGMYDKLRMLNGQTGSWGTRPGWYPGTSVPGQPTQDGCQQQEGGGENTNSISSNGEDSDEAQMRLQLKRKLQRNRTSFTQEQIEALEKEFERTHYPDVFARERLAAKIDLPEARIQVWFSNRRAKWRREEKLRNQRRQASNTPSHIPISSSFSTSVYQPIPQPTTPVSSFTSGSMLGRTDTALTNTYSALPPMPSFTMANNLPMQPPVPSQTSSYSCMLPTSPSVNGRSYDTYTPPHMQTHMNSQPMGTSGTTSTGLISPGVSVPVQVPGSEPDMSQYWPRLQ
Procedure, shortened: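 Fluorescent RT-PCR products separated by capillary electrophoresis report PAX6-linked promoter mRNA in HepG2 cells 24 h post-dose. Curves fitted bidirectionally, DMSO as negative control.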

[19] = ATG_M_19_TRANS: Attagene TRANS-FACTORIAL HepG2 Assay for M19 Transcription Factor (Internal Marker) (AID 2282974; active = hit-call score of the fitted dose curve at least 0.9, where 1 is the maximum); conditions: HepG2 Attagene TRANS-FACTORIAL M19 internal marker reporter
Procedure, shortened: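 Cells: human HepG2, transiently transfected with multiplexed reporter transcription units. Exposure: 24 h. Detection: RT-PCR of reporter mRNA with capillary electrophoresis. Analysis: gain-of-signal vs DMSO.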

[20] = target: Androgen receptor (Homo sapiens) (UniProt P10275); experiment: ATG_AR_TRANS: Attagene TRANS-FACTORIAL HepG2 Assay for human Androgen Receptor (AR) (AID 2282973; active = hit-call score of the fitted dose curve at least 0.9, where 1 is the maximum); conditions: HepG2 Attagene TRANS-FACTORIAL AR reporter transcription
Sequence of Androgen receptor (Homo sapiens) (P10275 whole entry, looked up, the tested form may be a part): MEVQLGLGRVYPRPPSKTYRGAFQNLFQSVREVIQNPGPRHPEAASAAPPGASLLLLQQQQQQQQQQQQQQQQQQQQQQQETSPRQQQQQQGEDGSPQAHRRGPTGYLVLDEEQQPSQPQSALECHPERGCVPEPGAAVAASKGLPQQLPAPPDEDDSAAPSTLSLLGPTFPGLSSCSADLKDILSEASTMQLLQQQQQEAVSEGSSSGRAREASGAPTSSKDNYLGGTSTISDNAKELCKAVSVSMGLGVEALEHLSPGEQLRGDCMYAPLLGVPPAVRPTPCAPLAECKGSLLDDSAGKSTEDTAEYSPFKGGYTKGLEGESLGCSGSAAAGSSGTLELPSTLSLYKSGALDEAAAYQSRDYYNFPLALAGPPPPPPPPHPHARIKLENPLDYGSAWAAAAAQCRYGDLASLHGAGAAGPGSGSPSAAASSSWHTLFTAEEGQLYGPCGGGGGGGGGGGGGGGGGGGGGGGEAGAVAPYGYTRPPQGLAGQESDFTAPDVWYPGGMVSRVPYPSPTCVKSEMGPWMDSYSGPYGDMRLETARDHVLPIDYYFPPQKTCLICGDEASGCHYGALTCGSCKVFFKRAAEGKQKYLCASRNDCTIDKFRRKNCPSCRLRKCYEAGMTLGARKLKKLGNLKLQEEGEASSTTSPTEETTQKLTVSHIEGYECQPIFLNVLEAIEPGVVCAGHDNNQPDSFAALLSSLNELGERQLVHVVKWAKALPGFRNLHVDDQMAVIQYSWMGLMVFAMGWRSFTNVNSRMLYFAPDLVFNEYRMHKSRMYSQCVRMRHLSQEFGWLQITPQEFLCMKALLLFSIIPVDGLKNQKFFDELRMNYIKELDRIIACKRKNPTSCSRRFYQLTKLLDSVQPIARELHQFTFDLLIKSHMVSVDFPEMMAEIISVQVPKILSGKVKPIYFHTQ
Procedure, shortened: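 HepG2 cells transiently transfected with AR-Gal4 chimera and GAL4-UAS reporter units; chemical exposure 24 h. Reporter mRNA quantified by RT-PCR with fluorescent labelling and capillary electrophoresis; gain-of-signal fitted against DMSO.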

Measured: AC50

Cc1cc(C)nc(Nc2ccccc2)n1
active: [1] 50 µM | [3] 16.7 µM | [7] 23 µM | [13] 14.9 µM
inactive: [2] | [4] | [5] | [6] | [8] | [9] | [10] | [11] | [12] | [14] | [15] | [16] | [17]

CC1(C)C(C(=O)OC(C#N)c2cccc(Oc3ccccc3)c2)C1(C)C (centres undefined)
active: [2] 1.74 µM | [3] 11 µM | [13] 6.46 µM | [15] 21.3 µM
inactive: [1] | [18] | [4] | [5] | [6] | [7] | [8] | [9] | [10] | [11] | [12] | [14] | [17]

CCOc1nc(C(Cl)(Cl)Cl)ns1
inactive: [1] | [3] | [5] | [6] | [7] | [8] | [9] | [10] | [11] | [12] | [13] | [14] | [15] | [16] | [17] | [19]
active: [2] 33.5 µM | [4] 70.3 µM

CCCCOCN(C(=O)CCl)c1c(CC)cccc1CC
inactive: [18] | [3] | [5] | [6] | [7] | [8] | [9] | [10] | [11] | [12] | [14] | [15] | [16] | [17] | [20] | [19]
active: [1] 0.888 µM | [2] 0.265 µM | [13] 0.5 µM

CC(C)(C)C(=O)C(Oc1ccc(Cl)cc1)n1cncn1 (centres undefined)
active: [1] 19.5 µM | [2] 5.02 µM | [3] 50 µM | [13] 34.4 µM | [15] 18.5 µM
inactive: [18] | [4] | [5] | [6] | [7] | [8] | [9] | [10] | [11] | [12] | [14] | [17] | [19]

CC1(C)CON(Cc2ccccc2Cl)C1=O
inactive: [1] | [5] | [6] | [7] | [8] | [9] | [10] | [11] | [12] | [14] | [17] | [19]
active: [2] 14.8 µM | [3] 50 µM | [4] 13.4 µM | [13] 13.2 µM | [15] 66.7 µM

Cc1c(COC(=O)[C@@H]2[C@H](/C=C(\Cl)C(F)(F)F)C2(C)C)cccc1-c1ccccc1
inactive: [18] | [3] | [4] | [5] | [6] | [7] | [8] | [9] | [10] | [11] | [12] | [14] | [17] | [19]
active: [1] 11.4 µM | [2] 2.31 µM | [13] 12.6 µM | [15] 14.9 µM

Source: PubChem BioAssay (EPA / NIEHS)
